Rows were chosen to be rich in hits. Some 12% of all compounds tested hit in one or more screens of this group.
PI5P4K alpha inh: inhibitors of human PI5P4K alpha | P48426 | PI5P4Kalpha enzyme, ADP-Glo luminescence, 60 min; hits give low values | max response, % | 330,000 tested, 1.2% active | AID 652105; active = max response of -50% or lower; inconclusive = between -30% and -50%; inactive = -30% or higher; also: value at the top dose of about 77 µM
Target sequence (P48426 whole entry, looked up): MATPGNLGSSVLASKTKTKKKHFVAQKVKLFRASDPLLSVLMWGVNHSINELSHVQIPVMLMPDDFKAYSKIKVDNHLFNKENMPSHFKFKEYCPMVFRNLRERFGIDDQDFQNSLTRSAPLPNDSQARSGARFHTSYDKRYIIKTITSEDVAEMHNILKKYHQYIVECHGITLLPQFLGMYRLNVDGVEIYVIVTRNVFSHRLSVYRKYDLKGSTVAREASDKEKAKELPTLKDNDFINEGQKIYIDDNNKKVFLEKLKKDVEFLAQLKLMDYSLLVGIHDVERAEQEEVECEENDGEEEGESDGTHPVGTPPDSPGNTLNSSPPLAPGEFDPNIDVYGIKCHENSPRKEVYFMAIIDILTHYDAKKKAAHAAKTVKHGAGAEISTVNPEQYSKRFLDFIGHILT
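Compounds were pin-transferred onto PI5P4Kalpha and substrate in HEPES pH 7.4 buffer with EGTA, CHAPS and 5% DMSO. ATP (5 microM final) started the reaction, which ran 60 minutes at room temperature before ADP-Glo detection.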
BAZ2B block: inhibitors of human BAZ2B bromodomain | Q9UIF8 | AlphaScreen BAZ2B-H3K14Ac peptide displacement | Potency, µM (doses to about 114 µM), actives largely listed as inhibitors | 360,000 tested, 4.4% active | AID 504333; also: nearly all actives have a fitted effect of over 60% in size
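AlphaScreen displacement: compounds (up to 110uM) incubated 30 min at room temperature with a preformed 50 nM BAZ2B/50 nM biotinylated H3K14Ac peptide complex in PBS pH 7.4 with Tween-20. Donor and acceptor beads at 10 ug/mL final added, 20 min light-protected before reading.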
G9a block: G9a (human) methyltransferase inhibition. Potency, µM (series often up to 102 µM), hits mostly inhibitors. AID 504332. Q96KQ7. G9a H3K9 monomethylation, AlphaScreen, 2 h. 350,000 tested, 8.8% active; also: nearly all actives have a fitted effect of over 75% in size
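Methyltransferase reactions run at room temperature for 2 h (20 nM enzyme, 500 nM biotin-H3K9 peptide, 20 uM SAM) after a 15 min compound preincubation; product detected by AlphaScreen beads and anti-H3K9me1 antibody.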
JMJD2A Tudor: blocks the human JMJD2A Tudor domain. O75164. AlphaScreen JMJD2A-Tudor / H3K4me3 peptide binding. Potency, µM (titrated, usually from 114 µM), actives largely listed as inhibitors. 390,000 tested, 4.4% active. AID 504339; also: nearly all actives have a fitted effect of over 50% in size
HP1b chromo inh: blocks HP1-beta chromodomain binding to methylated histone tails; P83916; AlphaScreen HP1-beta / biotin-H3K9me3 peptide binding; 390,000 tested, 0.56% active; Potency, µM (series often up to 114 µM), most hits filed as inhibitors; also: nearly all actives have a fitted effect of over 70% in size
Target sequence (P83916 whole entry, looked up): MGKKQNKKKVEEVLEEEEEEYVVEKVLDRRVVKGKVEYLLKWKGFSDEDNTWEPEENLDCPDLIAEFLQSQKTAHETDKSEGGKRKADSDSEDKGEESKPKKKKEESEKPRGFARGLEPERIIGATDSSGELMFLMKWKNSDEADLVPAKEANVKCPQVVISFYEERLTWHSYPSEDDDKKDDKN
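Compound inhibition of the preformed complex between 50 nM HP1-beta and 50 nM biotinylated H3K9me3 peptide was read by AlphaScreen. Buffer was PBS pH 7.4 with 0.01% Tween-20. Incubations ran 30 min at room temperature, with 10 ug/mL donor/acceptor beads.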
PLK1 PBD block: blocks phosphopeptide binding to human PLK1 polo-box domain | Plk1 PBD binding of FITC phosphopeptide, fluorescence polarization | Potency, µM, actives largely listed as inhibitors | 360,000 tested, 2.8% active; also: series mostly up to about 57 µM; nearly all actives have a fitted effect of over 65% in size
ADP-Glo counter: interferes with ADP-Glo detection without enzyme present. shares compounds with PI5P4K alpha inh. ADP-Glo detection counter-screen, luciferase luminescence, no enzyme. Potency, µM (titrated, usually from 76.9 µM), most hits filed as inhibitors. 1,100 tested, under 10 active. AID 743285
Large screens that a line does not name were inactive (follow-up assays come after a bar, where shown). Unless noted, calls follow the shape of the dose curve; as a rule, active = well fitted curve in the direction sought with a large enough effect; inconclusive = small, poorly fitted or top-dose-only effect, or another doubt; inactive = no such curve, though single readings can be large; an effect the other way counts as inactive or inconclusive.

c1coc(-c2ccc3nncn3c2)c1	PI5P4K alpha inh -73, PLK1 PBD block 15µM (no result: BAZ2B block, G9a block, JMJD2A Tudor, HP1b chromo inh) | ADP-Glo counter inactive
Cc1cc(C)c(NC(=O)OCCN2CCOCC2)c(C)c1	PI5P4K alpha inh -63, HP1b chromo inh inconclusive, PLK1 PBD block 2.7µM | ADP-Glo counter inactive
CC(C)c1nnc(N2C(=O)c3oc4ccccc4c(=O)c3C2c2ccco2)s1 (configuration not stated)	none
O=C(O)c1cccc(NC(=O)c2cn(-c3ccccc3)nc2-c2cc3ccccc3o2)c1	PI5P4K alpha inh -53, BAZ2B block 50µM, PLK1 PBD block inconclusive | ADP-Glo counter inactive
CC(=O)c1ccc(S(=O)(=O)N2CCC3(CC2)CC(=O)c2ccccc2O3)cc1	none
Cc1[nH]c2ccccc2c1CCO	none
COCCc1nn2c(=O)cc(COC(=O)COc3ccccc3C)nc2s1	none (no result: PI5P4K alpha inh, PLK1 PBD block)
NS(=O)(=O)c1ccc(NC(=O)c2ccc(S(=O)(=O)N3CCc4ccccc43)cc2)cc1	PI5P4K alpha inh -66, G9a block 32µM | ADP-Glo counter inactive
O=C(Nc1nc(-c2ccccn2)cs1)C1CC(=O)N(c2ccc3c(c2)OCCO3)C1 (configuration not stated)	PI5P4K alpha inh -50, BAZ2B block 40µM, JMJD2A Tudor 35µM | ADP-Glo counter inactive
CC(=O)Nc1nonc1-c1nnc(SCC(=O)Nc2c(C)cccc2C)n1-c1ccccc1	none (no result: PI5P4K alpha inh, PLK1 PBD block)
CCOC(=O)c1c(C=O)c(C)n(Cc2ccc(Cl)cc2)c1C	JMJD2A Tudor inconclusive (no result: PI5P4K alpha inh)
CCNCc1nc2cc(Cl)ccc2c(=O)[nH]1	G9a block inconclusive
CCS(=O)(=O)c1ccc2oc(Nc3ccc(C(C)C)cc3)nc2c1	PI5P4K alpha inh -50, G9a block 1.8µM, JMJD2A Tudor inconclusive, HP1b chromo inh 16µM, PLK1 PBD block 2.7µM | ADP-Glo counter inactive
Cc1nn2c(=O)[nH]cnc2c1Cl	PI5P4K alpha inh -59 (no result: BAZ2B block, G9a block, JMJD2A Tudor, HP1b chromo inh) | ADP-Glo counter inactive
CC(=O)Cc1nsc(Nc2cccc(C)c2)n1	none
O=C1N/C(=C/c2cccn2-c2ccc(F)cc2)C(=O)N1Cc1ccccc1	none (no result: PI5P4K alpha inh)
COc1ccc(CCNC2CC(=O)N(CCc3ccccc3)C2=O)cc1OC (configuration not stated)	G9a block inconclusive (no result: PI5P4K alpha inh)
CCc1ccc(NC(=O)CC2C(=O)N(c3ccc(F)cc3)C(=O)N2Cc2ccc(F)cc2)cc1 (configuration not stated)	none (no result: PI5P4K alpha inh, PLK1 PBD block)
Cc1ccc(NC(=O)CN(C)S(=O)(=O)c2ccc3nc(C)sc3c2)c(C)c1	none (no result: PI5P4K alpha inh, PLK1 PBD block)
CC(Nc1nc2ncn(Cc3ccccc3)c2c(=O)[nH]1)C(=O)O (configuration not stated)	PI5P4K alpha inh -55 | ADP-Glo counter inactive
CC(=O)N1CCC2(CC1)CCN(c1ncccn1)CC2	none (no result: PI5P4K alpha inh, BAZ2B block, JMJD2A Tudor, HP1b chromo inh, PLK1 PBD block)
COC(=O)CCC(=O)OC1(C)C(=O)C2=CN(CC3CC3)C(c3ccc(OC)cc3)=CC2=C(Br)C1=O (configuration not stated)	PI5P4K alpha inh -53, G9a block inconclusive, JMJD2A Tudor inconclusive, PLK1 PBD block inconclusive | ADP-Glo counter inactive
Cc1c(C(=O)N2CCCC2)oc2ccc(Br)cc12	PI5P4K alpha inh -61 | ADP-Glo counter inactive
Cc1ccsc1/C=N/N1CCN(C2c3ccccc3-c3ccccc32)CC1	BAZ2B block inconclusive, JMJD2A Tudor inconclusive
COCCCNC(=O)CCn1c(=O)c2ccccc2n(CC(=O)Nc2c(C)cc(C)cc2C)c1=O	none (no result: PI5P4K alpha inh, PLK1 PBD block)
Cc1oc(-c2ccc(Cl)cc2)cc1-c1nn2c(-c3ccoc3C)nnc2s1	PI5P4K alpha inh -65, G9a block inconclusive, JMJD2A Tudor inconclusive, PLK1 PBD block inconclusive | ADP-Glo counter inactive
O=C(Nc1ccccc1Cl)c1ccc2nccnc2c1	HP1b chromo inh inconclusive | ADP-Glo counter inactive
CCC(=O)OC1(C)C(=O)C2=COC(c3ccc(OC)cc3)=CC2=C(Br)C1=O (configuration not stated)	PI5P4K alpha inh -72, BAZ2B block inconclusive, JMJD2A Tudor inconclusive, PLK1 PBD block inconclusive | ADP-Glo counter inactive
C#Cc1nc(Nc2cccc(Cl)c2)nc(NC2CCCC2)n1	none (no result: PI5P4K alpha inh, BAZ2B block, G9a block, HP1b chromo inh, PLK1 PBD block)
CCOC(=O)c1cnc2cc(C)ccn2c1=O	none | ADP-Glo counter inactive
O=C(Nc1nnc(-c2ccc(Cl)cc2)o1)c1nc2ccccc2s1	PI5P4K alpha inh -50, PLK1 PBD block inconclusive | ADP-Glo counter inactive
CSc1nc(Nc2ccc(C)cc2C)cc(-c2ccccc2)n1	none (no result: PI5P4K alpha inh, PLK1 PBD block)
CC(N)(C(=O)O)c1ccc(S(=O)(=O)O)cc1 (configuration not stated)	none (no result: PI5P4K alpha inh, BAZ2B block, JMJD2A Tudor, HP1b chromo inh, PLK1 PBD block)
O=C(CC1C(=O)NCCN1Cc1cccc(Oc2ccccc2)c1)NCCn1cccn1 (configuration not stated)	none
CSc1nc(N)c2ncn([C@@H]3O[C@H](COP(=O)(O)OP(=O)(O)OP(=O)(O)O)[C@H](O)[C@H]3O)c2n1	none (no result: PI5P4K alpha inh, BAZ2B block, JMJD2A Tudor, HP1b chromo inh, PLK1 PBD block)
Cc1ccc(S(=O)(=O)N2CCOCC2)cc1NC(=O)CSc1nccn1C	none
Cc1nc(N2CCC(C)CC2)c2c(C)c(C(=O)O)sc2n1	none (no result: PI5P4K alpha inh) | ADP-Glo counter inactive
O=C(Oc1ccc(N(Cc2cccs2)C2=NS(=O)(=O)c3ccccc32)cc1)c1ccccc1Cl	PI5P4K alpha inh -65, JMJD2A Tudor inconclusive, HP1b chromo inh inconclusive, PLK1 PBD block 2.7µM | ADP-Glo counter inactive
O=C(Nc1nnc(-c2ccncc2)o1)c1ccccc1	PI5P4K alpha inh -84, BAZ2B block 10µM, JMJD2A Tudor 8.9µM, PLK1 PBD block 7.5µM | ADP-Glo counter inactive
CCCCOc1ccc(S(=O)(=O)NC(=O)C2(C)CCN2C(=O)CCc2ccccc2)cc1 (configuration not stated)	PI5P4K alpha inh -53 (no result: BAZ2B block, G9a block, JMJD2A Tudor, HP1b chromo inh) | ADP-Glo counter inactive
COc1cc(CNCc2cccnc2)ccc1OCC(=O)NC(C)(C)C	G9a block inconclusive
COCCCNC(=O)c1ccc2c(=O)n(CC3CCCO3)c(=S)[nH]c2c1 (configuration not stated)	BAZ2B block inconclusive, JMJD2A Tudor 20µM | ADP-Glo counter inactive
CCN(CC(=O)Nc1ccc(OC)cc1)C(=O)c1ccc([N+](=O)[O-])cc1	PI5P4K alpha inh -64, JMJD2A Tudor 10µM, PLK1 PBD block 6.7µM | ADP-Glo counter inactive
O=C(c1cc2nc(C3CC3)cc(C(F)F)n2n1)N1CCOCC1	PI5P4K alpha inh -63 | ADP-Glo counter inactive
COc1ccc(NC(=O)C(c2ccc(C(F)(F)F)cc2)n2c(=O)c(-c3cc4ccccc4[nH]3)nc3ccccc32)cc1 (configuration not stated)	none (no result: BAZ2B block, G9a block, JMJD2A Tudor, HP1b chromo inh)

Compound activity (PubChem BioAssay)
